The text below walks through data of PubChem BioAssay.

In test [1] the test system is Human papillomavirus type 1a protein E7 (residues 44-93). The experiment in a line: HPV1a E7 fragment binders on microarrays, primary screen, biochemical, small-molecule microarray, residues 44-93, 635 nm fluorescence (AID 1108).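 Further: E7 fragment applied at 1 µg/mL in TBST for 1 h at 4 C; score combines spot fluorescence with its signal to noise ratio.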 Conditions: small-molecule microarray binding, fluorescence 635 nm; higher = more signal.
Test [2] is described as follows: modulators of HCV replicon luciferase signal, primary screen, HCV replication inhibitor project, Huh7 cells, luciferase reporter (AID 1109).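 Further: huh7 hepatoma cells harbouring a luciferase neomycin HCV replicon reporter; luciferase luminescence as measure of HCV replicon replication; test concentration not given here.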 Conditions: 48 h, higher = more signal. A general note: In antiviral work, replicon cells carry a viral genome segment that copies itself.
The target in test [3] is Left-right determination factor 2 (Homo sapiens) (UniProt O00292). As to the kind of experiment: LEFTY2 binders on small-molecule microarrays, primary screen, biochemical, small-molecule microarray, 635 nm fluorescence scan (AID 1110). The following applies: LEFTY2 binding, higher = more signal.
For test [4], the target named is Calmodulin-1 (Homo sapiens) (UniProt P0DP23). As to the kind of experiment: CALM1 binders on microarrays, EGTA buffer, profiling panel, biochemical, small-molecule microarray, Cy5-labelled CALM1 (AID 1111).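 Further: labelled calmodulin applied in Tris saline Tween buffer holding calcium plus EGTA and DTT.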 Conditions: Cy5-CALM1 binding fluorescence, higher = more signal.
Test [5] shares this target. The experiment in a line: calcium-bound CALM1 binders on microarrays, profiling panel, artefact control for SMM control-protein annotation, biochemical, small-molecule microarray, Cy5-labelled CALM1, plus calcium (AID 1112).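 Further: score merges spot fluorescence with signal to noise from triplicate slides.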 Conditions: Cy5-CALM1 binding fluorescence, higher = more signal.
Test [6] is described as follows: small-molecule microarray binders of probe aWnt5a, primary screen, biochemical, biotinylated probe, 635/667 nm fluorescence (AID 1113).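 Further: score merges 667 nm fluorescence intensity with signal-to-noise per printed feature.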 The following applies: higher = more signal.
The nature of test [7]: small-molecule microarray binders of probe aShh, primary screen, biochemical, biotinylated probe, 635/667 nm fluorescence (AID 1114).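 Further: probe is biotin-labelled aShh protein from a stem cell growth factor screen; measures binding of labelled protein to compounds printed on the slide; score merges feature fluorescence at 667 nm with signal-to-noise.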 Conditions: higher = more signal.
Test [8] can be described thus: small-molecule microarray binders of probe aNog, primary screen, biochemical, biotinylated probe, 635/667 nm fluorescence (AID 1115).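 Further: probe is biotinylated aNog protein used at 0.15 µg/mL for 1 h at 4 C; z-score combines 667 nm fluorescence of each spot with its signal to noise.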 Conditions: higher = more signal.
Test [9] deals with Torsin-1A-interacting protein 1 (Homo sapiens) (UniProt Q5JTV8). As to the kind of experiment: LAP1 binders from COS7 cell lysate, primary screen, small-molecule microarray, 635/667 nm fluorescence (AID 1116). Conditions: COS7-hLAP1 lysate binding, 635 nm fluorescence, higher = more signal.
The target in test [10] is Alpha-bungarotoxin (Bungarus multicinctus) (UniProt P60615). The experiment in a line: alpha-bungarotoxin binders on microarray, profiling panel, artefact control for SMM control protein annotation, biochemical, small-molecule microarray, Alexa647 label, 635/667 nm fluorescence (AID 1117). Conditions: alpha-BTX-A647 binding fluorescence, higher = more signal.

Structures are written as SMILES.

Chain of Torsin-1A-interacting protein 1 (Homo sapiens) (Q5JTV8 whole entry, looked up): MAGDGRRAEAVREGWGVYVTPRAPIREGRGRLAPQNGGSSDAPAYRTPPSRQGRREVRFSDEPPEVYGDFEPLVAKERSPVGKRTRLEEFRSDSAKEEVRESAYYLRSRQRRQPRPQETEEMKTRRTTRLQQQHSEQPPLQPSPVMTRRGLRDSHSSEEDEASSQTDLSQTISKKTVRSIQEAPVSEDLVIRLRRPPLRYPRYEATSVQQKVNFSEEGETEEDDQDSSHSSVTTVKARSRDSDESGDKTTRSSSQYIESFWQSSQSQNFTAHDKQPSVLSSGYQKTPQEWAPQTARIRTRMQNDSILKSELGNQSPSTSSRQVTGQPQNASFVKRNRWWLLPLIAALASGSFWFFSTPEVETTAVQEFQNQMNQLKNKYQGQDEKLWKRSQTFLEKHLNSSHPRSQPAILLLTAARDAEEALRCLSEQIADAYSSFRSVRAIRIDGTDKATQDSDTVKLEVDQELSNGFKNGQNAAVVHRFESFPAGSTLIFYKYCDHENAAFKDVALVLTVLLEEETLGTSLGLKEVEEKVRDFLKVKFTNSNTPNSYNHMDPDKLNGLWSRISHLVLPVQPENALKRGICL
Chain of Alpha-bungarotoxin (Bungarus multicinctus) (P60615 whole entry, looked up): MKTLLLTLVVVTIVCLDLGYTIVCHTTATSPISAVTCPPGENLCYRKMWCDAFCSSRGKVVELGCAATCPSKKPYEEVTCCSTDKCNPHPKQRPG
Chain of Left-right determination factor 2 (Homo sapiens) (O00292 whole entry, looked up): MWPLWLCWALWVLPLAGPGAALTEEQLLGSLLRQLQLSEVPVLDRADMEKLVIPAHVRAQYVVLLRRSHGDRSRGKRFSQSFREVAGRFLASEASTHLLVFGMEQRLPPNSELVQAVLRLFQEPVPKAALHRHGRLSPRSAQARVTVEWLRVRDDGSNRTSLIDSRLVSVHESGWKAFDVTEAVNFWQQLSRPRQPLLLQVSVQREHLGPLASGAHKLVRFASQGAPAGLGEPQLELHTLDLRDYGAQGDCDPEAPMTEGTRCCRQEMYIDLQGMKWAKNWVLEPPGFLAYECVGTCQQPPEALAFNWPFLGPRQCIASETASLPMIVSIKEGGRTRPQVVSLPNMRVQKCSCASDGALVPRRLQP

With `CCCC1(C(=O)OC)C=C2C(=C(C)C(=O)C2C)CN1` (stereo not given), the composite z-score was -0.75 in test [1]; -0.569 in test [3]; -0.119 in test [4]; 0.881 in test [5]; -0.0512 in test [6]; 0.0141 in test [7]. The composite z-score in [8] is 0.929; in test [9], 0.635; in test [10], -0.14. This molecule also came in with a z-score in [2] of -0.442.

For the molecule `C=CC[C@@]1(C(=O)NCCCOC)N=C(c2ccc(OCCCO)cc2)O[C@@H]1c1ccccc1`, the composite z-score in [1] was 1.06; in [3], -0.526; in test [4], 1.94; in test [5], 0.626; in [6] it was 0.155; in test [7], -0.102. In addition, the composite z-score in [8] is 0.365; in test [9] it was 2.89; in [10], -0.146. Besides, the z-score in [2] was -0.449.

Turning to `COC(=O)C1=CC(CCCO)=CC(c2ccc(CN3CCCC3)cc2)N(Cc2cccc(OC(F)(F)F)c2)C=C1C(=O)OC` (stereo not given), the composite z-score is 1.38 in test [1]; 0.0706 in test [3]; 2.08 in test [4]; 0.695 in test [5]; -0.172 in test [6]; -0.0953 in test [7]. Besides, the composite z-score in test [8] is 0.947; in test [9], 2.1; in test [10], 1.89. Moreover, in [2], the z-score is -1.18.

Turning to `COC(=O)[C@@]1(Cc2ccccc2)[C@H]2c3cc(C(=O)N(C)C)n(Cc4ccc(C)o4)c3C[C@H]2CN1C(=O)c1ccccc1`, the composite z-score in test [1] worked out at 0.946; in [3] it was 0.0319; in [4] it was 1.69; in test [5] it was 1.26; in [6], 0.69; in test [7] it was 1.95. In addition, the composite z-score was 0.728 in test [8], 1.29 in test [9] and 0.76 in test [10]. Further, the z-score in test [2] was -2.49.

Regarding `O=C1C2C=CC(C(O)c3ccco3)N(Nc3ccccc3F)C2C(=O)N1c1ccccc1` (stereo not given), the composite z-score was 0.761 in test [1]; -0.46 in [3]; 0.175 in [4]; -0.0085 in test [5]; 0.115 in test [6]; 0.184 in test [7]. Besides, the composite z-score in [8] was 0.742; in [9], 0.942; in test [10], 0.25. Also, in test [2], the z-score is -0.137.

Turning to `COc1ccc([Si](C)(C)[C@H]2[C@H](CC(=O)N(CCO)Cc3ccccc3)O[C@@]3(C(=O)N(C)c4c(Br)cc(C)cc43)[C@@H]2C)cc1`, the composite z-score is 0.926 in test [1]; 1.12 in test [3]; -0.763 in test [4]; 0.973 in [5]; -0.176 in test [6]; -0.154 in test [7]. The results for the composite z-score in test [8], in test [9] and in [10] were -0.291, 0.491 and 0.572, respectively. In test [2], this molecule came in with a z-score of -4.28.

With `CCOC(=O)C[C@H]1[C@H](OC(=O)c2ccc(C(=O)c3ccccc3)cc2)[C@@H](NC(=O)c2ccc(-c3ccccc3)cc2)c2cc(OCCCO)ccc2N1C(=O)Cc1ccc(OC)cc1`, the composite z-score was 0.625 in test [1]; 0.176 in test [3]; 0.439 in [4]; -0.122 in test [5]; -0.0236 in [6]; -0.214 in [7]. Besides, the composite z-score in test [8] was -0.468; in test [9], 0.759; in test [10], 0.355. This molecule gave a z-score in test [2] of -0.751.

Consider `C=CCNC(=O)[C@@H]1[C@H]2C(=O)O[C@H](c3ccccc3)[C@H](c3ccccc3)N2[C@H](c2ccc(OCCO)cc2)[C@@]12C(=O)N(C(=O)OCCOC)c1ccc(C#Cc3ccc(OC)cc3)cc12`, for which the composite z-score in test [1] is 1.01; in test [3], 0.399; in test [4] it was 1.6; in test [5], 0.169; in [6], -0.27; in test [7] it was -0.291. The composite z-score in [8] is -0.272; in test [9] it was 0.229; in test [10], 1.22. In test [2], this molecule displayed a z-score of -1.14.

Regarding `Oc1ccc2cc[n+](Cc3cc4c(cc3Br)OCO4)cc2c1`, the composite z-score in test [1] was -1.22; in test [3], -0.929; in test [4], -0.489; in test [5] it was 0.446; in test [6], -0.1; in test [7], -0.0769. Moreover, the composite z-score in test [8] was -0.0546; in test [9] it was -0.346; in test [10] it was -0.791. Besides, the z-score in test [2] worked out at 1.65.

Consider `Cc1ccc(S[C@]2(C(=O)NC(C)C)CC(=O)N(Cc3cc(C(F)(F)F)cc(C(F)(F)F)c3)[C@@H]2c2ccc(CO)cc2)cc1`, for which the composite z-score is -0.411 in [1]; -1.76 in test [3]; -0.491 in [4]; 0.0262 in test [5]; 0.0857 in test [6]; -0.393 in test [7]. Also, the results for the composite z-score in test [8], in test [9] and in test [10] were -0.143, 0.0702 and 0.26, respectively. Moreover, the z-score in test [2] was -0.343.

As for `CCCCNC(=O)c1ccc(C#CC(C)(C)C)c(OC(C)=O)c1`, the composite z-score in test [1] was 0.845; in test [3] it was 0.806; in test [4], 0.0614; in test [5], -0.526; in test [6], -0.159; in test [7] it was -0.117. For the same molecule, the composite z-score in [8] is -0.256; in test [9], 0.5; in test [10], 0.608. In test [2], this molecule returned a z-score of -0.196.

Regarding `COc1cc(C(O)C2C=CC3C(=O)N(C)C(=O)C3N2Nc2ccccc2)cc(OC)c1OC` (stereo not given), the composite z-score in test [1] is 0.1; in [3] it was -0.129; in [4] it was 1.8; in test [5] it was 0.661; in [6], 0.233; in test [7], 0.0725. Also, the composite z-score in test [8] came to 2.22; in [9], 1.3; in test [10], 0.469. Moreover, the z-score in test [2] is 0.461.

For `CCOC(=O)C[C@H]1[C@H](OC(=O)Cc2ccc3c(c2)OCO3)[C@@H](NC(=O)c2ccc3ccccc3n2)c2cc(OCCCO)ccc2N1C(=O)c1ccc2ccccc2n1`, the composite z-score is 0.0977 in test [1]; 0.464 in test [3]; 0.509 in [4]; -0.0205 in [5]; -0.0512 in test [6]; 0.0048 in test [7]. For the same molecule, the values for the composite z-score in test [8], in [9] and in test [10] were -0.115, 0.0995 and 0.406, respectively. The molecule also registered a z-score in test [2] of -1.63.

As for `CCCCC(CC)C(O)C1C=CC2C(=O)N(C)C(=O)C2N1Nc1ccccc1` (stereo not given), the composite z-score was 1.4 in test [1]; -0.303 in test [3]; 1.29 in test [4]; 0.583 in test [5]; -0.0721 in test [6]; 0.0181 in test [7]. Also, the composite z-score stood at 0.558 in test [8], 0.466 in test [9] and 1.34 in test [10]. The same molecule returned a z-score in test [2] of -0.813.

`COCCCNC(=O)[C@@]1(CCC(=O)OC(C)(C)C)N=C(c2ccc(OCCCO)cc2)O[C@H]1c1ccccc1N=[N+]=[N-]`: the composite z-score in [1] stood at 0.515; in test [3], 0.473; in test [4], 2.01; in test [5] it was 0.807; in test [6], 0.302; in test [7] it was 0.0326. Moreover, the composite z-score is -0.261 in test [8], 2.32 in test [9] and 1.71 in test [10]. In test [2], this molecule showed a z-score of 1.46.

Turning to `NCCCCCCNC(=O)[C@@H]1C[C@@H]2C(=O)N[C@@H](CCCCN)C(=O)N2[C@@H]1c1ccc(O)cc1`, the composite z-score was 1.31 in [1]; 0.642 in test [3]; -0.301 in test [4]; 0.0301 in test [5]; -0.172 in test [6]; 0.12 in test [7]. Besides, the composite z-score is -0.0087 in [8], 1.66 in test [9] and -1.03 in [10]. The molecule also registered a z-score in [2] of -0.31.

On to `CC(C)N1C(=O)c2ccccc2[C@@H](C(=O)NCCN2CCOCC2)[C@@H]1c1ccc(CO)cc1`, for which the composite z-score was 0.0391 in test [1]; -2.07 in test [3]; -0.346 in [4]; 0.603 in test [5]; -0.256 in [6]; -0.221 in [7]. In addition, the composite z-score was -0.321 in test [8], -0.171 in test [9] and -1.25 in test [10]. The z-score in test [2] is -0.476.

For `O=C1OCCC=C[C@H]2OC34C=CCN(Cn5nnc6ccccc65)C(=O)[C@H]3N(CCCO)C(=O)[C@@H]4C12` (stereo not given in full), the composite z-score was -0.69 in [1]; -1.02 in test [3]; -0.5 in [4]; -0.0354 in test [5]; -0.112 in test [6]; -0.388 in test [7]. Also, the composite z-score is -0.527 in test [8], 0.879 in test [9] and 0.204 in [10]. This molecule came in with a z-score in [2] of -0.642.

For `COC(=O)[C@@H]1N=C(c2ccc(OCCCO)cc2)O[C@@H]1C`, the composite z-score in test [1] is 0.783; in [3] it was 0.309; in [4] it was -0.226; in [5] it was -1.2; in test [6], -0.148; in test [7], 0.233. Moreover, the composite z-score in test [8] is -0.356; in test [9], 1.71; in test [10], -0.294. In test [2], this molecule returned a z-score of 2.62.

Turning to `[N-]=[N+]=Nc1ccccc1C[C@@]1(C(=O)NCCN2CCOCC2)N=C(c2ccc(OCCCO)cc2)O[C@@H]1c1ccccc1N=[N+]=[N-]`, the composite z-score is -0.241 in test [1]; 0.0057 in test [3]; 1.94 in test [4]; 0.455 in test [5]; 0.0543 in test [6]; 0.411 in test [7]. Also, the results for the composite z-score in test [8], in [9] and in [10] were -0.406, 1.08 and 1.74, respectively. The molecule also gave a z-score in test [2] of -2.99.

Regarding `NC(=O)NCC#Cc1ccc2c(c1)[C@]1(C(=O)N2)[C@H](C(=O)N2CCN(c3ncccn3)CC2)[C@H]2C(=O)O[C@H](c3ccccc3)[C@H](c3ccccc3)N2[C@@H]1c1ccc(O)cc1`, the composite z-score in test [1] is 1.23; in [3], 0.728; in test [4], 0.313; in test [5], -0.156; in test [6], 0.108; in test [7], 0.296. In addition, the composite z-score was -0.524 in [8], 0.498 in test [9] and 0.677 in [10]. The same molecule showed a z-score in test [2] of -0.437.
